# Screening data: PubChem, The Scripps Research Institute Molecular Screening Center
# ssDAF-12 act: activates DAF-12 receptor from parasite S. stercoralis; 370,000 tested, 1% active; AID 652126; activation, % at 6.8 µM; HEK293 ssDAF-12/GRIP1 lit1-tk-luc reporter, luminescence; % of 3 µM dafachronic acid response;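 active = activation above the mean over all tested compounds plus 3 SD, cut at about 0.9% in these data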;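 also: 0% = DMSO-only wells and 100% = 3 µM delta7-dafachronic acid wells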
# DAX1 inh-1: NR0B1 (DAX1) inhibition. 340,000 tested, 0.99% active. inhibition, % at 6.75 µM. HEK293 Gal4-DAX1 luciferase reporter, luminescence. AID 504766;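 active = inhibition above the mean over all tested compounds plus 3 SD, cut at about 4.2% in these data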;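 also: 0% = DAX1-transfected cells with DMSO and 100% = empty-vector control cells with DMSO; inhibition shows as a rise in luminescence from relieved DAX1 repression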
# Target sequence (P51843 207-470 limits assumed): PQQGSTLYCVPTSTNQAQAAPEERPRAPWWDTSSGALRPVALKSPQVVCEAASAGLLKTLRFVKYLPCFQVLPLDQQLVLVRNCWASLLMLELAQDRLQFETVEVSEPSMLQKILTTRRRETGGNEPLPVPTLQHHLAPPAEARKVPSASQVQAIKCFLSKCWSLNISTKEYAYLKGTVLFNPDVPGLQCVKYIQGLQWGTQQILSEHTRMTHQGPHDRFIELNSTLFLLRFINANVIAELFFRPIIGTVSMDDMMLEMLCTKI
# hcDAF-12 act: activates DAF-12 receptor from parasite H. contortus; activation, % at 6.8 µM; 370,000 tested, 1.4% active; HEK293 hcDAF-12 lit1-tk-luc reporter, luminescence; 0% DMSO, 100% Δ7-dafachronic acid;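 active = activation above the mean of all tested compounds plus 3 SD, cut at about 5.5% in these data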;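 also: 100% = response to 3 µM Δ7-dafachronic acid high control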
# hgDAF12 agonist: agonists of H. glycines DAF-12 nuclear receptor; activation, % at 6.8 µM; 370,000 tested, 1.8% active; AID 687014; HEK293 GAL4-hgDAF12 UAS-luciferase reporter, agonist luminescence; normalized to butyrate control;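 active = activation above a cutoff set at the mean of all screened compounds plus 3 SD, cut at about 10% in these data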;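 also: 0% = DMSO wells and 100% = sodium butyrate wells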
# DAX1 inh-2: inhibitors of DAX1 repression of SF-1 activated StAR promoter; HEK293T StAR-luciferase reporter, SF-1/DAX-1 repression relief; 370,000 tested, 1.1% active; inhibition, % at 6.8 µM;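 active = inhibition above the mean over all tested compounds plus 3 SD, cut at about 3.6% in these data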;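 also: 0% = DAX-1 cells with DMSO and 100% = cells lacking DAX-1 with DMSO; higher inhibition means more luminescence from relief of DAX-1 repression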
# DAX1 inh confirm: NR0B1 (human) inhibition, confirmation. shares compounds with DAX1 inh-2. 2,400 tested, 87% active. inhibition, % at 6.8 µM. HEK293T StAR-promoter luciferase reporter, SF-1/DAX-1 repression;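 active = inhibition above the average of every tested compound plus 3 SD, cut at about 3.8% in these data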;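 also: 0% = DAX-1 cells with DMSO and 100% = no DAX-1 control cells with DMSO; active compounds raise luminescence by relieving repression of the StAR reporter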
# SF1 AF2mut Luc: counter-screen for DAX1 inhibitors: nonselective inhibitors with SF-1 AF2 mutant; AID 652136; shares compounds with DAX1 inh-2; HEK293 StAR-luciferase, luminescence; inhibition, % at 6.8 µM; 2,400 tested, 78% active;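 active = inhibition above the mean of all tested compounds plus 3 SD, cut at about 3% in these data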;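 also: 0% = DAX-1 transfected cells with DMSO and 100% = cells without DAX-1 with DMSO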
# LXRb hcDAF ctr: activates human LXR-beta, counter-screen for hcDAF-12 agonists; shares compounds with hcDAF-12 act; AID 743027; activation, % at 6.8 µM; 3,400 tested, under 10 active; HEK293 Gal4-LXR tk-luc reporter, luminescence, 24 h; normalized: DMSO 0%, positive control 100%;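 active = mean percent activation of the reporter above a cutoff set as the average over tested compounds plus their standard deviation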
# Target sequence (P55055 whole entry, looked up, the tested form may be a part): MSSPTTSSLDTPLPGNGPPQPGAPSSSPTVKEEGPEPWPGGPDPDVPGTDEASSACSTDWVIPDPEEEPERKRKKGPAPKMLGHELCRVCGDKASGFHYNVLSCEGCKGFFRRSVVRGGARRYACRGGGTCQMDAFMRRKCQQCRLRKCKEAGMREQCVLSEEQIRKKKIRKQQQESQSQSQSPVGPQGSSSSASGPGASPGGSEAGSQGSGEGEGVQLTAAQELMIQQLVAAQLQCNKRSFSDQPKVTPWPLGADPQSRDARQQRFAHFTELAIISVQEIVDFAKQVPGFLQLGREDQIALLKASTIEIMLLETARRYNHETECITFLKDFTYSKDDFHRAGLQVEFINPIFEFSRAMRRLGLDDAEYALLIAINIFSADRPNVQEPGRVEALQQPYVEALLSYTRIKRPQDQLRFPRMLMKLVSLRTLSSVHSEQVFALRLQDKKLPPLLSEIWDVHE
# hcDAF12 ag: confirmation of H. contortus DAF-12 agonists. shares compounds with hcDAF-12 act. HEK293 hcDAF-12 lit1-tk-luc reporter, luminescence; % of Δ7-dafachronic acid response. activation, % at 6.8 µM. 3,400 tested, 61% active;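 active = mean activation across triplicate tests above the threshold derived from the earlier primary screen, cut at about 5.5% in these data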;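 also: 0% = DMSO only wells and 100% = 3 µM Δ7-dafachronic acid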
# hgDAF12 conf: confirmation of H. glycines DAF-12 agonists; AID 743050; activation, % at 6.8 µM; shares compounds with hgDAF12 agonist; HEK293 GAL4-hgDAF12 luciferase reporter, agonist mode; percent of butyrate response; 3,300 tested, 80% active;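 active = mean activation over triplicate wells above the hit cutoff derived from the earlier primary screen, cut at about 11% in these data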;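 also: 0% = DMSO low control and 100% = 2 mM sodium butyrate high control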
# LXR ag 2: activates human LXR-beta, counter-screen for DAF-12 agonists. 3,300 tested, under 10 active. HEK293 Gal4-LXR luciferase reporter, 24 h. AID 743051. activation, % at 6.8 µM. shares compounds with hgDAF12 agonist;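 active = mean activation of the triplicate above a set limit carried over from the primary screen, none filed active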
# Starred values were filed as active, the others as inactive; . = no result shown; ! = not confirmed by another sample. This is a sample that favours compounds with a hit; in the whole collection about 4.1% have one here.
SMILES,ssDAF-12 act,DAX1 inh-1,hcDAF-12 act,hgDAF12 agonist,DAX1 inh-2,DAX1 inh confirm,SF1 AF2mut Luc,LXRb hcDAF ctr,hcDAF12 ag,hgDAF12 conf,LXR ag 2
O=C(NC(=S)Nc1cc([N+](=O)[O-])ccc1O)c1ccc2c(c1)OCO2,0,1,9.2*,16*,10.0*,16*,7.4*,2,9.7*,18*,1
O=S(=O)(c1ccc(Br)s1)N1CCC(c2nc3ccccc3o2)CC1,0,.,-4,-2,-1,.,.,.,.,.,.
FC(F)(F)c1cc(Cl)c2nc(-c3ccccc3)cn2c1,2.8*,3,18*,20*,6.6*,15*,7.4*,2,17*,23*,1
CN(C)c1ccc(N=Nc2nccs2)cc1,2.2*,0,9.7*,18*,7.0*,16*,5.9*,2,11*,20*,1
C/C(N)=C(/C#N)C(=O)CSc1nnc(-c2ccc(OC(F)F)cc2)o1,0,6.3*!,6.8*!,20*,4.8*,11*,8.2*,1,7.3*,14*,1
Cc1ccc2nc(-c3ccc(NC(=O)CN(c4ccccc4C)S(C)(=O)=O)cc3)sc2c1,1.0*,2,4,15*,4.8*,8.0*,5.4*,.,.,20*,1
O=C(NC1=NCCS1)c1sc2ccccc2c1Cl,1.1*,1,11*,21*,4.7*,12*,7.4*,1,9.7*,15*,1
NC(=O)C(NN=C(c1ccccc1)c1ccccc1)c1ccccc1 (stereo unspecified),-1,-1,-1,2,0,.,.,.,.,.,.
O=C(NC1=NCCS1)c1cccc(OC(F)F)c1,0,4.8*,1,16*,5.0*,14*,9.6*,.,.,14*,1
Cc1ccc2nc(-c3ccc(F)cc3)c(CC3CCCCC3)n2c1,1.5*,.,9.7*,14*,6.6*,3,5.0*,0,5,10,0
CN1CCN(c2ccc3c(c2)Oc2ccccc2CN(Cc2cn(Cc4ccc(C(F)(F)F)cc4)nn2)S3(=O)=O)CC1,-1,.,-1,-1,-1,.,.,.,.,.,.
CC(C)c1ccc(C(=O)NC2=NCCS2)cc1,1,0,5,18*,5.5*,19*,7.0*,.,.,14*,1
COc1ccc(/C=C(\C#N)C(=O)OCC(=O)Nc2ccc(-c3nc4ccc(C)cc4s3)cc2)cc1,2.7*,0,8.4*,21*,8.3*,6.7*,3.2*,2,10*,21*,1
Brc1ccc(OCc2cn3ccccc3n2)cc1,0,0,4,20*,6.5*,9.2*,4.6*,.,.,16*,1
COc1cc([N+](=O)[O-])ccc1NC(=S)NNC(=O)c1ccc2c(c1)OCO2,-1,0,1,2,0,.,.,.,.,.,.
CC1CCC(NC(=O)c2cc3c(s2)CCCC3)CC1 (stereo unspecified),0,2,2,14*,6.1*,6.7*,4.5*,.,.,12*,0
CCCCCCN1C[C@H](O)[C@@H](n2cc(COC(=O)c3ccccc3)nn2)C[C@@H]1c1ccc(Cl)cc1,-1,1,0,-1,3,.,.,.,.,.,.
CCOC(=O)C(C(=O)Nc1nc2ccccc2s1)C1CCCCC1 (stereo unspecified),0,3,2,3,0,.,.,.,.,.,.
CCOC(=O)c1c(C)[nH]c(C)c1S(=O)(=O)NCc1ccccc1C,-2,1,-2,-1,0,.,.,.,.,.,.
C[C@]12Cc3ccccc3C1CC1=N[C@@H](c3ccc(C(F)(F)F)cc3)O[C@@]13C[C@@H]2C(=O)N3Cc1ccncc1 (stereo partly specified),-1,.,-1,1,0,.,.,.,.,.,.
COC(=O)C1(C)CCCC2(C)c3cc(OC)ccc3C(=O)C(Br)C12 (stereo unspecified),-1,0,-1,-3,-1,.,.,.,.,.,.
O=C(NCCN1CCC(n2c(=O)[nH]c3ccccc32)CC1)c1cc(F)cc(F)c1,0,.,-1,-6,1,.,.,.,.,.,.
O=[N+]([O-])c1ccc2nc(N3CCCC3)sc2c1,0,1,3,7,0,.,.,.,.,.,.
CC(=O)c1cnc2cc(-c3ccccc3)nn2c1C,0,1,1,5,2,.,.,.,.,.,.
Cc1ccnc(NC(=O)COc2ccc3c(c2)CCC3)c1,0,-3,5,14*,14*,12*,4.2*,.,.,12*,1
SMILES,ssDAF-12 act,DAX1 inh-1,hcDAF-12 act,hgDAF12 agonist,DAX1 inh-2,DAX1 inh confirm,SF1 AF2mut Luc,LXRb hcDAF ctr,hcDAF12 ag,hgDAF12 conf,LXR ag 2
S=C1NCCN1c1ccc(Cl)cc1,-1,.,-1,1,-1,.,.,.,.,.,.
O=C(Nc1nc2ccccc2[nH]1)NC1CCCCC1,1,0,5.8*,16*,16*,18*,9.7*,.,.,21*,1
O=C(/C=C/c1ccc(Cl)cc1)Nc1nccs1,1,0,8.6*,24*,11*,18*,10*,2,7.7*,20*,1
O=C1C(=Cc2cccs2)CCc2ccccc21,1.4*,.,9.4*,18*,7.7*,12*,6.2*,2,8.7*,18*,1
CN(C)CCNc1ncnc2c1cnn2-c1ccc(Cl)cc1,1,2,7.8*,19*,5.5*,10.0*,6.6*,1,4,14*,1
O=C(CCS(=O)(=O)c1ccccc1)Nc1ccc(-c2nc3ccccc3s2)cc1,1.2*,-2,9.2*,18*,6.1*,13*,8.9*,2,5.7*,15*,1
COc1cccc(NC(=O)C(=S)NC2CCCCC2)c1,0,2,7.2*,23*,9.2*,12*,7.9*,2,7.2*,18*,1
COC(=O)[C@]12C[C@H](CC(=O)N3CCSCC3)C(=O)N(CCc3ccc(OC)c(OC)c3)C1=C[C@H](C(C)C)O[C@@H]2C1CC1,-1,.,1,1,1,.,.,.,.,.,.
CC1CCN(C(=O)c2ncn3c2C(=O)NC[C@H]3C)CC1,-1,.,1,1,0,.,.,.,.,.,.
C=CCNC(=O)N1C2=NC(C(=O)OC)=C(C(=O)OC)[C@@H]3N(Cc4ccccc4)c4ccccc4[C@]23C[C@H]1C(=O)OC,-1,1,-1,0,0,.,.,.,.,.,.
COc1ccc(CNS(=O)(=O)c2ccc3c(c2)C(C)(C)C(=O)N3C)cc1,-1,0,0,-1,0,.,.,.,.,.,.
